The results in this text go back to PubChem BioAssay AID1259417 (TB Discovery Research, Infectious Disease Research Institute, 2018).

The nature of the assay: M. tuberculosis growth inhibition, HTS (AID 1259417).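 Further: bacteria grown with compound for 5 days at 37 °C.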 The following applies: stronger effect = higher value, concentration not given here.
Where [1] appears, read: M. tuberculosis DsRed fluorescence growth inhibition.
Setting [2] is: M. tuberculosis growth inhibition.

Out of some 1,100 compounds screened, about 760 (69%) were called active. How the calls were made is not given here. The set was probably picked from earlier hits. This is one part of the list.

`O=C(Nc1ncc(Cc2cccc(C(F)(F)F)c2)s1)c1cccs1`: the inhibition reads like this: under setting [1], 24.1% (inactive); under setting [2], 23.5%.
As to `COc1ccc2[nH]cc(CCNC(=S)Nc3ccc(Nc4ccccc4)cc3)c2c1`, the inhibition is -2.93% (inactive) under setting [1] and -13.6% under setting [2].
The corresponding values for `O=C(Nc1nc(-c2ccccc2)c(-c2ccccc2)o1)c1ccc(F)cc1` are 93.6% (active) and 93.3%.
As for `CCOC(=O)C(/C=C(\C#N)C(=O)OCC)=C(/N)N1CCN(c2ccc(Cl)cc2)CC1`, the inhibition is 46% (active) under setting [1] and 46.9% under setting [2].
Turning to `CCOC(=O)COc1ccc(S(=O)(=O)Nc2c(C)cccc2CC)cc1`, the inhibition is, setting by setting: under setting [1], 53% (active); under setting [2], 92.2%.
As to `Cc1ccc(C(=O)Nc2nnc(C3=COCCO3)o2)cc1`, the inhibition is 11.3% (inactive) under setting [1] and -5.11% under setting [2].
Turning to `COc1cccc(OCCNC(=O)c2cc([N+](=O)[O-])cc([N+](=O)[O-])c2)c1`, the inhibition is 98.1% (active) under setting [1] and 95.3% under setting [2].
Consider `CC1CCCN(c2ccc([N+](=O)[O-])s2)C1` (stereo unspecified), for which the inhibition was 97.6% (active) under setting [1] and 99.3% under setting [2].
`[O-][n+]1onc2c3cc(-c4ccccc4)nnc3ccc21`: the inhibition was 80.6% (active) under setting [1] and 96.7% under setting [2].
Turning to `COc1cc(NC(=O)CC23CC4CC(CC(C4)C2)C3)ccc1NC(=O)c1ccco1`, the inhibition reads like this: under setting [1], -10.9% (inactive); under setting [2], -3.8%.
`CCOC(=O)CSc1nc(C#N)c(SCC(=O)OCC)s1`: the inhibition under setting [1] is 31.4% (active) and the inhibition under setting [2] stood at 80.2%.
As to `COc1c2ccoc2nc2c(OC)cccc12`, the inhibition is, setting by setting: under setting [1], 98.6% (active); under setting [2], 99.6%.
As for `Cc1ccc(C(C)C)c(OCCCCn2ccnc2)c1`, the inhibition under setting [1] was 98.9% (active) and the inhibition under setting [2] was determined as 100%.
Take `c1ccc2c(NCCc3c[nH]c4ccccc34)c3ccccc3nc2c1`: the inhibition runs as follows: under setting [1], 27.2% (active); under setting [2], 59.7%.
Turning to `O=C(NCCN1CCOCC1)c1ccc([N+](=O)[O-])cc1[N+](=O)[O-]`, the inhibition under setting [1] was 98.1% (active) and the inhibition under setting [2] was determined as 94.6%.
The corresponding values for `O=C(Nc1nnc(-c2ccco2)o1)c1cccs1` are 17.8% (active) and 40.1%.
`CCOC(=O)COc1ccc(S(=O)(=O)N2CCC(C)CC2)cc1`: the inhibition under setting [1] was 72.7% (active) and the inhibition under setting [2] was 91.2%.
For the molecule `COc1c(N2C[C@@H]3CCCN[C@@H]3C2)c(F)cc2c(=O)c(C(=O)O)cn(C3CC3)c12`, the inhibition under setting [1] was 101% (active) and the inhibition under setting [2] was 100%.
Regarding `Brc1ccc(Nc2nc(-c3ccccn3)cs2)cc1`, the inhibition is, setting by setting: under setting [1], 91% (active); under setting [2], 94.1%.
The matching figures for `COc1cccc(NC(=O)c2c(NC(=O)c3cccnc3)sc3c2CCC3)c1`: 92.4% (active) and 95.5%.
The corresponding values for `O=[N+]([O-])c1ccc(N2CCN(CCO)CC2)cc1NCCOc1cccc2ccccc12` are 10.3% (inactive) and -3.69%.
The corresponding values for `COc1ccc(CCNc2nc(-c3ccccn3)cs2)cc1OC` are 89.5% (active) and 78%.
`Cc1cc(O)ccc1Nc1nc(-c2ccccn2)cs1`: the inhibition is, setting by setting: under setting [1], 71.9% (active); under setting [2], 77.7%.
As to `O=C(NCCc1ccc(F)cc1)NC12CC3CC(CC(C3)C1)C2`, the inhibition is, setting by setting: under setting [1], 100% (active); under setting [2], 96.2%.
With `Cc1cccc(Nc2nc(-c3ccccn3)cs2)n1`, the inhibition under setting [1] is 91.2% (active) and the inhibition under setting [2] turned out to be 97.6%.
In the case of `OC(COc1ccc2ccccc2c1)CN1CCCN(CC(O)COc2ccc3ccccc3c2)CC1` (stereo unspecified), the inhibition was 37.5% (active) under setting [1] and 79.7% under setting [2].
The corresponding values for `CN(C)c1ccc(CNC23CC4CC(CC(C4)C2)C3)cc1` are 98.9% (active) and 95.5%.
Regarding `Cc1cccc(OCCCn2cnc3cc(C)c(C)cc32)c1`, the inhibition is, setting by setting: under setting [1], 88% (active); under setting [2], 97.5%.
On to `Cc1cc(-c2csc(Nc3ccc(S(N)(=O)=O)cc3)n2)ccc1F`, for which the inhibition by setting is: under setting [1], 12% (inactive); under setting [2], 9.99%.
In the case of `O=c1cc(Cc2ccccc2)nc2c(-c3ccccc3)c[nH]n12`, the inhibition by setting is: under setting [1], 93% (active); under setting [2], 96.9%.
The matching figures for `Cc1ccc(-c2csc(NC(=O)C[n+]3cc(-c4ccc(C)cc4)n4c3CCC4)n2)cc1`: 13.7% (inactive) and 7.92%.
With `COc1ccc(Nc2cc(C)nc3c2ccc2ccccc23)cc1`, the inhibition was 18.8% (inactive) under setting [1] and 19.5% under setting [2].
The corresponding values for `CC(Oc1ccc(C(=O)NC2CCCCC2)cc1)C(=O)OCc1ccccc1Cl` (stereo unspecified) are 51% (active) and 69.4%.
As to `COC(=O)c1c2c(n3ccc(C)cc13)C(=O)c1ccccc1C2=O`, the inhibition by setting is: under setting [1], 99.2% (active); under setting [2], 98.8%.
`CCC(C)c1ccc(OCCn2ccnc2)cc1` (stereo unspecified): the inhibition runs as follows: under setting [1], 99.2% (active); under setting [2], 99.6%.
Regarding `N#Cc1ccc(NC(=O)CSc2ccc(Cl)cc2)cc1`, the inhibition runs as follows: under setting [1], 10.6% (active); under setting [2], 56.7%.
As to `c1ccc2sc(NC3=NCN(Cc4ccc5c(c4)OCO5)CN3)nc2c1`, the inhibition is, setting by setting: under setting [1], 17.9% (active); under setting [2], 69.1%.
Regarding `c1ccc(CNc2nc(N3CCN(Cc4ccccc4)CC3)nc3ccccc23)cc1`, the inhibition is -2.6% (inactive) under setting [1] and -0.535% under setting [2].
With `Cc1ccc(NC(=O)c2ccc(OCC(=O)OC3CCCCC3)cc2)cc1`, the inhibition runs as follows: under setting [1], 53.4% (active); under setting [2], 78.1%.
In the case of `O=C(CCNc1cccc(Cl)c1)c1ccco1`, the inhibition was 97.7% (active) under setting [1] and 96.8% under setting [2].
Consider `NC(=O)C1CCN(C2=NC(=O)C(=Cc3ccc(Cl)cc3Cl)S2)CC1`, for which the inhibition under setting [1] is 100% (active) and the inhibition under setting [2] is 99.1%.
`Cc1ccc(-c2csc(-c3ccncc3)n2)cc1C`: the inhibition is 86.8% (active) under setting [1] and 97.1% under setting [2].
`CC1(C)CC(=O)C2=C(C1)OC(N)=C([N+](=O)[O-])C2c1ccc(C#N)s1` (stereo unspecified): the inhibition is 10.4% (active) under setting [1] and 32.4% under setting [2].
